Test results published in PubChem BioAssay (NCI).
About 79,000 compounds went through this panel and 15% of them were active in at least one assay; those are over-represented in the sample as a whole. Activity calls are given as the source filed them. Rule as the data show it: active = growth inhibition above about 70%; inactive = the rest.

Tests used:
[1] = NCI Yeast Anticancer Drug Screen. Data for the rad52 strain (AID 147);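 also: 0% = growth of vehicle-treated control cultures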; conditions: S. cerevisiae rad52 mutant growth inhibition, hits give high values
Procedure, shortened: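 Here a repair-compromised yeast strain receives each compound; its growth is then quantified and normalised to vehicle-only controls.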

[2] = NCI Yeast Anticancer Drug Screen. Data for the rad50EPP+ strain (AID 151);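 also: 0% = growth of vehicle-treated control cultures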; conditions: S. cerevisiae rad50 mutant strain, hits give high values
Procedure, shortened: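 Read-out is yeast growth inhibition relative to vehicle; cells used were the rad50EPP+ strain.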

[3] = NCI Yeast Anticancer Drug Screen. Data for the mec2-1 strain (AID 157); conditions: S. cerevisiae mec2-1 strain, hits give high values
Procedure, shortened: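 Using mec2-1 yeast: add compound, measure growth, express inhibition versus vehicle-treated cultures.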

[4] = NCI Yeast Anticancer Drug Screen. Data for the sgs1 mgt1 strain (AID 161);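 also: 0% = growth of cultures given vehicle only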; conditions: S. cerevisiae sgs1 mgt1 strain, hits give high values
Procedure, shortened: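 Yeast cells carrying a defined DNA-repair defect were exposed to test compounds. Growth inhibition was measured relative to vehicle-treated controls.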

[5] = NCI Yeast Anticancer Drug Screen. Data for the CLN2oe strain (AID 163);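 also: 0% = growth of vehicle-only control cultures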; conditions: S. cerevisiae CLN2oe strain, hits give high values
Procedure, shortened: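 Whole-cell yeast growth assay. A strain engineered for altered cell-cycle control received compound, and inhibition relative to vehicle-treated cultures was recorded.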

[6] = NCI Yeast Anticancer Drug Screen. Data for the cln2 rad14 strain (AID 165);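 also: 0% = growth equal to vehicle treated cultures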; conditions: S. cerevisiae cln2 rad14 strain, hits give high values
Procedure, shortened: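 Yeast strain cln2 rad14, bearing defects in cell cycle control and DNA repair, serves as the test system; values reflect growth inhibition compared with vehicle.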

[7] = NCI Yeast Anticancer Drug Screen. Data for the bub3 strain (AID 167); conditions: S. cerevisiae bub3 mutant strain, hits give high values
Procedure, shortened: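 Steps: expose the mutant yeast strain to compound; grow alongside vehicle-treated cultures; measure growth; express inhibition against the vehicle cultures.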

[8] = NCI Yeast Anticancer Drug Screen. Data for the wt2 strain (AID 169);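 also: 0% = growth of vehicle-treated yeast cultures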; conditions: S. cerevisiae wt2 strain growth inhibition, hits give high values
Procedure, shortened: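 Treated yeast vs. vehicle-treated yeast: growth inhibition determined.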

[9] = NCI Yeast Anticancer Drug Screen. Data for the sgs1 strain (AID 173);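 also: 0% = growth of vehicle-only control cultures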; conditions: S. cerevisiae sgs1 mutant, hits give high values
Procedure, shortened: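 A genetically defined yeast mutant is incubated with the test compound, and its growth is compared to that of the same strain given vehicle.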

[10] = NCI Yeast Anticancer Drug Screen. Data for the mlh1 rad18 strain (AID 175); conditions: S. cerevisiae mlh1 rad18 strain growth inhibition, hits give high values
Procedure, shortened: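 Steps: expose repair-defective yeast to compound; measure growth; express inhibition against vehicle-treated controls.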

[11] = NCI Yeast Anticancer Drug Screen. Data for the rad18 strain (AID 177); conditions: S. cerevisiae rad18 mutant growth inhibition, hits give high values
Procedure, shortened: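 Measured value is growth inhibition of a yeast strain bearing a DNA repair alteration, referenced to vehicle-treated cells.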

[12] = NCI Yeast Anticancer Drug Screen. Data for the wt1 strain (AID 149);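 also: 0% = growth of vehicle-treated wt1 cultures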; conditions: S. cerevisiae wt1 strain (SPY 50644) growth inhibition, hits give high values
Procedure, shortened: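 Compounds are added to wt1 yeast cultures. Growth is then measured. Inhibition is expressed relative to vehicle-treated controls.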

[13] = NCI Yeast Anticancer Drug Screen. Data for the mgt1 strain (AID 153); conditions: S. cerevisiae mgt1 mutant growth inhibition, hits give high values
Procedure, shortened: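 Measured: inhibition of mgt1 yeast growth by compound, normalized to vehicle-treated cultures.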

[14] = NCI Yeast Anticancer Drug Screen. Data for the rad50 strain (AID 155);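 also: 0% = growth of vehicle-only cultures of the same strain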; conditions: S. cerevisiae rad50 strain growth inhibition, hits give high values
Procedure, shortened: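 Inhibition values express reduced yeast growth in compound-treated cultures relative to vehicle-treated controls.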

[15] = NCI Yeast Anticancer Drug Screen. Data for the rad14 strain (AID 159);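 also: 0% = growth of vehicle-treated control cultures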; conditions: S. cerevisiae rad14 strain growth inhibition, hits give high values
Procedure, shortened: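 A mutant yeast strain defective in DNA damage repair is treated with compound; inhibition of its growth is scored against untreated, vehicle-exposed cultures.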

[16] = NCI Yeast Anticancer Drug Screen. Data for the mlh1 strain (AID 171);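 also: 0% = growth of vehicle-treated control cultures of the same strain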; conditions: S. cerevisiae mlh1 strain growth inhibition, hits give high values
Procedure, shortened: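 A yeast strain with a defined genetic lesion serves as the test organism. Cultures receive compound or vehicle, and growth is measured.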

[17] = at 5.0 µM (retest, dose inferred, filed as 0.5)
[18] = at 50.0 µM (retest, dose inferred, filed as 5.0)

Measured: growth inhibition

Cn1c(=O)c2ccccc2c2ccccc21
active: [1]; at 33.0 µM 88% | [1]; at 100.0 µM 96% | [2]; at 33.0 µM 87% | [2]; at 100.0 µM 91% | [3]; at 50.0 µM 75.1% | [4]; at 50.0 µM 84.9% | [6]; at 50.0 µM 70.5% | [7]; at 50.0 µM 85.8% | [10]; at 50.0 µM 96.3% | [11]; at 33.0 µM 83% | [11]; at 100.0 µM 91%
inactive: [1]; at 1.2 µM -2% | [1]; at 3.7 µM 9% | [1]; at 11.0 µM 32% | [2]; at 1.2 µM 0% | [2]; at 3.7 µM 19% | [2]; at 11.0 µM 52% | [3]; at 1.2 µM 0% | [3]; at 3.7 µM 0% | [3]; [17] -45% | [3]; at 11.0 µM 11% | [3]; at 33.0 µM 26% | [3]; [18] 5% | [3]; at 100.0 µM 52% | [4]; [17] -64% | [4]; [18] 35% | [5]; at 1.2 µM 1% | [5]; at 3.7 µM 0% | [5]; at 11.0 µM 7% | [5]; at 33.0 µM 22% | [5]; at 100.0 µM 51% | [6]; [17] -54% | [6]; [18] -6% | [7]; at 1.2 µM -5% | [7]; at 3.7 µM -2% | [7]; [17] -69% | [7]; at 11.0 µM 5% | [7]; at 33.0 µM 29% | [7]; [18] 5% | [7]; at 100.0 µM 51% | [8]; at 1.2 µM -1% | [8]; at 3.7 µM -1% | [8]; at 11.0 µM -2% | [8]; at 33.0 µM 21% | [8]; at 100.0 µM 50% | [9]; at 1.2 µM -2% | [9]; at 3.7 µM -1% | [9]; at 11.0 µM -2% | [9]; at 33.0 µM 43% | [9]; at 100.0 µM 66% | [10]; [17] -114% | [10]; [18] 36% | [11]; at 1.2 µM 2% | [11]; at 3.7 µM 5% | [11]; at 11.0 µM 31%

CN=C(N)N/N=C/c1ccc2c(c1)Cc1ccccc1-2
active: [2]; at 100.0 µM 97% | [13]; at 100.0 µM 92% | [14]; at 50.0 µM 72.8% | [14]; at 100.0 µM 92% | [3]; [18] 92% | [15]; at 100.0 µM 88% | [4]; [18] 83% | [5]; at 100.0 µM 80% | [7]; [18] 100% | [7]; at 100.0 µM 73% | [16]; at 100.0 µM 91%
inactive: [12]; at 1.2 µM 0% | [12]; at 3.7 µM 17% | [12]; at 11.0 µM 4% | [12]; at 33.0 µM 8% | [12]; at 100.0 µM 44% | [2]; at 1.2 µM -6% | [2]; at 3.7 µM 12% | [2]; at 11.0 µM 23% | [2]; at 33.0 µM 32% | [13]; at 1.2 µM -11% | [13]; at 3.7 µM -2% | [13]; at 11.0 µM 1% | [13]; at 33.0 µM 14% | [14]; at 1.2 µM -7% | [14]; at 3.7 µM -9% | [14]; [17] 10% | [14]; at 11.0 µM -12% | [14]; at 33.0 µM -2% | [14]; [18] 64% | [3]; at 1.2 µM 9% | [3]; at 3.7 µM -4% | [3]; [17] 6% | [3]; at 11.0 µM -5% | [3]; at 33.0 µM -13% | [3]; at 50.0 µM 23.1% | [3]; at 100.0 µM 60% | [15]; at 1.2 µM -1% | [15]; at 3.7 µM -14% | [15]; at 11.0 µM -21% | [15]; at 33.0 µM -16% | [4]; [17] 24% | [4]; at 50.0 µM 30.2% | [5]; at 1.2 µM -90% | [5]; at 3.7 µM -34% | [5]; at 11.0 µM -16% | [5]; at 33.0 µM -5% | [6]; [17] -5% | [6]; [18] 27% | [6]; at 50.0 µM 19.8% | [7]; at 1.2 µM -15% | [7]; at 3.7 µM -4% | [7]; [17] 30% | [7]; at 11.0 µM -8% | [7]; at 33.0 µM 3% | [7]; at 50.0 µM 22.4% | [16]; at 1.2 µM -24% | [16]; at 3.7 µM -18% | [16]; at 11.0 µM -17% | [16]; at 33.0 µM -10%
